Consider 40 sequences from the OligoGym collection.
Further: reference of the scale not given here.

The target in one assay is KCND2. The assay can be described thus: pooled miR-30 sensor sort-seq; sequence = guide strand. Particulars: shRNA.
Sequence TCAGCGAACAGATAGAACCAAA registered a sensor-assay potency score (higher = more potent) of -1.25.

Sequence TTGTGTCGTCGTGAACAGCAGG came in with a sensor-assay potency score (higher = more potent) of -0.722.

Regarding TTGTTCGTCCACAAACTCGTGA, the sensor-assay potency score (higher = more potent) was -0.0668.

For the sequence TAGAACACCAGGGCCATCGTGC, the sensor-assay potency score (higher = more potent) is -0.481.

With TTACTGAGTAAACCATTCCGTT, the sensor-assay potency score (higher = more potent) was -1.06.

For TTGTACTCCTCATAACAGCAGT, the sensor-assay potency score (higher = more potent) is -0.753.

TTCTGAGGCACAACTCTTCAGT displayed a sensor-assay potency score (higher = more potent) of -0.605.

For TTGTCTGTCATCACCAGCCCAA, the sensor-assay potency score (higher = more potent) was -0.744.

As to ATTAACAGTTGCAACTTCCATG, the sensor-assay potency score (higher = more potent) is -0.92.

The sequence TTAAAGATCCTGAAGACCCGGA returned a sensor-assay potency score (higher = more potent) of 0.918.

Another assay deals with KCNE1. The description is as above. The conditions noted are these: shRNA.
Take TTCGAGTGCTCCAGCTTCTTGG: the sensor-assay potency score (higher = more potent) is -0.829.

With TTTTCAACGACATAGCACGACC, the sensor-assay potency score (higher = more potent) was -1.08.

TAGAGAAACAGTGAAACAGTGT displayed a sensor-assay potency score (higher = more potent) of 0.334.

As for TTGCCAGGCATCGGACTCGATG, the sensor-assay potency score (higher = more potent) is -1.64.

In the case of TCCAGCTTGCCGTCACTGCTGC, the sensor-assay potency score (higher = more potent) is -1.06.

TTGTCCTTCTCTTGCCAGGCAT yielded a sensor-assay potency score (higher = more potent) of -1.07.

In the case of TTGTTCTATGGCCAGATGGTTT, the sensor-assay potency score (higher = more potent) was -1.5.

Consider TTCTTGGAGCGGATGTAGCTCA, for which the sensor-assay potency score (higher = more potent) was -0.819.

TCGGACTCGATGTAGACGTTGA showed a sensor-assay potency score (higher = more potent) of -0.164.

Sequence TCGATGTAGACGTTGAATGGGT yielded a sensor-assay potency score (higher = more potent) of -0.608.

For TCAACGACATAGCACGACCTGT, the sensor-assay potency score (higher = more potent) was -0.979.

Sequence TTTAGAGAAACAGTGAAACAGT yielded a sensor-assay potency score (higher = more potent) of -0.257.

Another assay concerns the target KCNH5. The assay is described as above. Particulars: shRNA.
Take TTGAACAACGTAATATCCTTGA: the sensor-assay potency score (higher = more potent) is 0.815.

Take TTTCTTCACATCACTGATCTTA: the sensor-assay potency score (higher = more potent) was found to be 0.0331.

TAAACAAGACAGCAGATCGATC returned a sensor-assay potency score (higher = more potent) of -1.19.

Consider TTTGAACAACGTAATATCCTTG, for which the sensor-assay potency score (higher = more potent) is -0.17.

As to TGAGACACTAAAAATATCCTGA, the sensor-assay potency score (higher = more potent) amounted to 0.518.

In turn, TAGAGTTTTAGGAAGTCCCGTA yielded a sensor-assay potency score (higher = more potent) of -0.0513.

For TTCGTGTTTGACTTCCTGCAGT, the sensor-assay potency score (higher = more potent) was -0.357.

As for TTCCACTGTCACAAGAATCTGT, the sensor-assay potency score (higher = more potent) was 0.6.

For the sequence TATACAAGCAATATCTATGTTT, the sensor-assay potency score (higher = more potent) was -0.652.

In turn, TTACATATCAAAATCCATGTGT registered a sensor-assay potency score (higher = more potent) of 0.412.

The sequence TTGAACTTCTGGAAGAGCTTTC showed a sensor-assay potency score (higher = more potent) of -0.184.

In turn, TTTTCTTGTACAGAAGAACTTC registered a sensor-assay potency score (higher = more potent) of 0.0958.

A further assay deals with KCNJ11. Described as above. Particulars: shRNA.
For TCATCGGCCAGGTAGGAGGTGC, the sensor-assay potency score (higher = more potent) is -0.639.

The sequence TTATTGACAACGGAGAAGGCAG came in with a sensor-assay potency score (higher = more potent) of -0.854.

The sequence TTGACGGTGTTGCCAAACTTGG returned a sensor-assay potency score (higher = more potent) of -1.46.

Take TTGCGTACCACCTGCATGTGGA: the sensor-assay potency score (higher = more potent) was -0.169.

ATCAATGACATGGTAGATGATC came in with a sensor-assay potency score (higher = more potent) of -1.55.

For the sequence TACAATGGGCACAAAGCGCTGG, the sensor-assay potency score (higher = more potent) was determined as 0.352.
